Test results: PubChem BioAssay
Inconclusive results are not listed. Activity calls are given as the source filed them.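 Rule for the calls, unless noted: active = thallium flux through the channel raised or lowered by more than 3 SD from vehicle-only wells, actives on both sides; inactive = the rest.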

Legend:
[1] = Cy5 fluorescence interference with SSB-bound oligo, artefact control for HCV NS3 helicase inhibitor project, biochemical, NIH Clinical Collection, E. coli SSB (AID 743268; call rule not given here)
[2] = test system: Hepatitis C virus NS3 helicase; experiment: HCV NS3 helicase inhibitors, primary screen, biochemical, fluorescence polarization, NIH Clinical Collection (AID 743270; call rule not given here); conditions: NS3 helicase binding to Cy5-dT15 DNA, stronger effect = higher value, concentration not given here
[3] = modulation of C. elegans fzo-1 (AID 1259413; call rule not given here;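 note: fzo-1 mutant C. elegans worms in liquid wells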); conditions: C. elegans fzo-1 modulator screen, mean read-out; stronger effect = higher value
[4] = test system: F380Y; experiment: modulators of BK channel variants, profiling panel, selectivity assay, cell-based, U2OS BacMam, thallium flux, beta subunits (AID 1259406); conditions: at 30 µM;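 note: initial slope of Thallos dye fluorescence rise after thallium is added; log ratio against the mean of 0.3% DMSO vehicle wells on the same plate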
[5] = test system: F380Y/beta1; experiment: as above; conditions: at 30 µM
[6] = test system: F380Y/beta2Delta; experiment: as above; conditions: at 30 µM
[7] = test system: F380Y/beta4; experiment: as above; conditions: at 30 µM
[8] = test system: R275C; experiment: as above; conditions: at 30 µM
[9] = test system: R275C/beta1; experiment: as above; conditions: at 30 µM
[10] = test system: R275C/beta2Delta; experiment: as above; conditions: at 30 µM
[11] = test system: R275C/beta4; experiment: as above; conditions: at 30 µM
[12] = test system: R275C/Slo1WT/beta2; experiment: as above; conditions: at 30 µM
[13] = growth inhibition of DIPG glioma cells, dose response, cell-based, JHH-DIPG-1, MIPE4.0, CellTiter-Glo, qHTS (AID 1347062; cut-off not given, nearly all actives have AC50 up to about 27 µM;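 for AC50: cells exposed to compound for two days before readout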); conditions: JHH-DIPG-1 viability, CellTiter-Glo ATP luminescence
[14] = JHH-DIPG-1 glioma cell viability, MIPE5.0 library, CellTiter-Glo luminescence, qHTS (AID 1347067; cut-off not given, nearly all actives have AC50 up to about 26 µM;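 note: cells exposed to compound for 48 hours before readout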); conditions: JHH-DIPG-1 glioma viability, CellTiter-Glo ATP luminescence
[15] = SU-DIPG-XXV glioma cell viability, MIPE5.0 library, qHTS (AID 1347068; cut-off not given, nearly all actives have IC50 up to about 30 µM;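 for IC50: cells exposed to compound for 48 hours before viability readout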)
[16] = HTB85 osteosarcoma cell growth inhibition, synergistic combos for chromothripsis tumors, BGB or cisplatin IC20 combos (AID 1671453; in the data active = inhibition above about 80%;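 note: cells exposed for 96 hours before readout; 0% = vehicle DMSO and 100% = high DMSO killing control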); conditions: HTB85 osteosarcoma cells, drug combinations, stronger effect = higher value
[17] = MDA-MB-436 breast carcinoma cell growth inhibition, synergistic combos for chromothripsis tumors, BGB or cisplatin combos (AID 1671458; call rule not given here;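 note: cells exposed for 96 hours; 0% = vehicle DMSO and 100% = killing by high DMSO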); conditions: MDA-MB-436 breast carcinoma growth inhibition, drug combinations, stronger effect = higher value
[18] = growth inhibition of BT084 medulloblastoma cells, cell-based, ICGC_MB145, cisplatin and BGB IC40 combos (AID 1671461; in the data active = inhibition above about 80%;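 note: cells exposed to drugs for 96 hours; 0% = vehicle DMSO and 100% = high DMSO full killing control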); conditions: drug combinations, stronger effect = higher value
[19] = growth inhibition of RCMB18 medulloblastoma cells, cell-based, cisplatin and BGB IC40 combos (AID 1671462; in the data active = inhibition above about 80%;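 note: cells exposed to compound for four days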); conditions: stronger effect = higher value
[20] = growth inhibition of CRL1545 osteosarcoma cells, cell-based, cisplatin and BGB IC20 combos (AID 1671464; in the data active = inhibition above about 80%;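 note: cells exposed to compound for 96 hours before readout; 0% = vehicle DMSO and 100% = high DMSO killing control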); conditions: stronger effect = higher value

CCCC(C)(COC(N)=O)COC(=O)NC(C)C (stereo unspecified)
inactive: fluorescence ratio [1] 1.01 | inhibition [2] -6.82% | mean signal [3] 258 | log fold change Tl+ flux [4] 0.0133 | log fold change Tl+ flux [5] 0.0587 | log fold change Tl+ flux [6] -0.0375 | log fold change Tl+ flux [7] 0.0106 | log fold change Tl+ flux [8] 0.0157 | log fold change Tl+ flux [9] 0.044 | log fold change Tl+ flux [10] 0.0245 | log fold change Tl+ flux [11] 0.0318 | log fold change Tl+ flux [12] 0.0148

CN1C(=O)CCS(=O)(=O)C1c1ccc(Cl)cc1 (stereo unspecified)
inactive: outcome [13] | outcome [14] | outcome [15]

Clc1ccc(CO/N=C(\Cn2ccnc2)c2ccc(Cl)cc2Cl)c(Cl)c1
inactive: mean signal [3] 187

C[C@@H]1C[C@@H]([C@H](O)CC2CC(=O)NC(=O)C2)C(=O)[C@@H](C)C1
active: AC50 [13] 0.743 µM | IC50 [15] 0.934 µM

CCC1(c2ccc(N)cc2)CCC(=O)NC1=O (stereo unspecified)
inactive: fluorescence ratio [1] 1.03 | inhibition [2] -2.27% | mean signal [3] 262 | outcome [14] | outcome [15] | log fold change Tl+ flux [4] 0.023 | log fold change Tl+ flux [5] -0.0309 | log fold change Tl+ flux [6] -0.00163 | log fold change Tl+ flux [7] -0.00944 | log fold change Tl+ flux [8] 0.0191 | log fold change Tl+ flux [9] -0.00575 | log fold change Tl+ flux [10] -0.0116 | log fold change Tl+ flux [11] 0.0132 | log fold change Tl+ flux [12] 0.0134

N[C@@H](Cc1ccc(N(CCCl)CCCl)cc1)C(=O)O
active: AC50 [13] 23.5 µM | IC50 [15] 29.5 µM

O=c1[nH]c2ccccc2n1CCCN1CCC(n2c(=O)[nH]c3cc(Cl)ccc32)CC1
inactive: outcome [13] | outcome [15]

COc1ccc(C(CN(C)C)C2(O)CCCCC2)cc1 (stereo unspecified)
inactive: fluorescence ratio [1] 1.07 | inhibition [2] -2.77% | mean signal [3] 261 | outcome [13] | log fold change Tl+ flux [4] 0.00861 | log fold change Tl+ flux [5] -0.0404 | log fold change Tl+ flux [6] -0.0103 | log fold change Tl+ flux [7] 0.00869 | log fold change Tl+ flux [8] -0.109 | log fold change Tl+ flux [9] 0.0103 | log fold change Tl+ flux [10] -0.0272 | log fold change Tl+ flux [11] 0.0192 | log fold change Tl+ flux [12] 0.0327

O=C(O)CCCc1ccc(N(CCCl)CCCl)cc1
-11%: inhibition ([16]; measured here: with cisplatin IC20, at 0.5 µM)
-9.03%: inhibition ([18]; cisplatin combination, at 5 µM)
10.1%: inhibition ([20]; single agent, at 5 µM)
-21.9%: inhibition ([16]; measured here: with BGB IC20, at 5 µM)
-26.4%: inhibition ([18]; single agent, at 5 µM)
37.2%: inhibition ([18]; measured here: BGB IC40 combination 0.05 uM, at 0.05 µM)
-8.27%: inhibition ([19]; cisplatin combo, at 5 µM)
-8.05%: inhibition ([16]; measured here: with cisplatin IC20, at 5 µM)
-18.3%: inhibition ([19]; measured here: BGB IC40 combination, at 0.05 µM)
-15.9%: inhibition ([20]; measured here: with BGB IC20 combination, at 0.5 µM)
-7.5%: inhibition ([17]; measured here: BGB combination, at 5 µM)
-18.8%: inhibition ([20]; measured here: with cisplatin IC20 combination, at 0.5 µM)
active: AC50 [14] 16.6 µM
-37.9%: inhibition ([17]; measured here: cisplatin combination, at 0.5 µM)
-21%: inhibition ([19]; single agent, at 5 µM)
-17.2%: inhibition ([17]; measured here: BGB combination, at 0.5 µM)
15.9%: inhibition ([20]; single agent, at 0.05 µM)
-2.56%: inhibition ([18]; cisplatin combination, at 0.5 µM)
-6.46%: inhibition ([16]; single agent, at 5 µM)
-40%: inhibition ([19]; measured here: combination with cisplatin, at 0.5 µM)
inactive: fluorescence ratio [1] 1.06 | inhibition [2] -5% | mean signal [3] 236 | outcome [15] | inhibition ([16]; at 0.5 µM) -18.7% | inhibition ([17]; at 0.5 µM) -23.5% | inhibition ([18]; at 0.5 µM) -18.3% | inhibition ([19]; at 0.5 µM) -21.5% | inhibition ([20]; at 0.5 µM) -17.8% | log fold change Tl+ flux [4] -0.0169 | log fold change Tl+ flux [5] 0.0024 | log fold change Tl+ flux [6] 0.0059 | log fold change Tl+ flux [7] -0.0475 | log fold change Tl+ flux [8] -0.0229 | log fold change Tl+ flux [9] -0.022 | log fold change Tl+ flux [10] 0.041 | log fold change Tl+ flux [11] -0.00696 | log fold change Tl+ flux [12] 0.0346
-2.83%: inhibition ([17]; measured here: cisplatin combination, at 5 µM)
-46.7%: inhibition ([16]; measured here: with BGB IC20, at 0.5 µM)

CC(C)N(CCC(C(N)=O)(c1ccccc1)c1ccccn1)C(C)C (stereo unspecified)
active: fluorescence ratio [1] 0.1
inactive: inhibition [2] -3.18% | mean signal [3] 254 | log fold change Tl+ flux [4] -0.0248 | log fold change Tl+ flux [5] 0.0372 | log fold change Tl+ flux [6] 0.00612 | log fold change Tl+ flux [7] 0.017 | log fold change Tl+ flux [8] 0.00817 | log fold change Tl+ flux [9] -0.022 | log fold change Tl+ flux [10] -0.0143 | log fold change Tl+ flux [11] -0.0304 | log fold change Tl+ flux [12] 0.00641
